Activity calls are given as the source filed them. How the source made its calls: active means hit-call score of the fitted dose curve at least 0.9, where 1 is the maximum; inactive means score below 0.9.
Legend:
Conditions in all cases: mRNA level, 48 h; actives raise or lower the signal
[1] = read-out: Cytochrome P450 3A4 (Homo sapiens) (UniProt P08684); test: LTEA_HepaRG_CYP3A4: Life Technologies and Expression Analysis (LTEA) Assay for CYP3A4 using HepaRG (AID 2283487)
Procedure, shortened: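 Differentiated HepaRG cells, plated 48 h, then dosed 48 h in serum-free induction medium with 0.5% DMSO, 8 half-log concentrations up to 100 uM, duplicate. CYP3A4 mRNA by qRT-PCR, normalized to ACTB/GAPDH/POLR2A; bidirectional fit versus DMSO.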

[2] = read-out: DNA damage-inducible transcript 3 (DDIT3), DDIT3 (gene 1649); test: LTEA_HepaRG_DDIT3: Life Technologies and Expression Analysis (LTEA) Assay for DNA damage-inducible transcript 3 (DDIT3) using HepaRG (AID 2283488)
Procedure, shortened: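 qRT-PCR readout (Fluidigm TaqMan), housekeeping-normalized to ACTB, GAPDH, POLR2A. HepaRG cells, 48 h exposure, 8-point half-log series from 100 uM in 0.5% DMSO, duplicates. Gain or loss of signal fitted against DMSO baseline.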

[3] = read-out: Early growth response protein 1 (EGR1) transcription factor, EGR1 (gene 1958); test: LTEA_HepaRG_EGR1: Life Technologies and Expression Analysis (LTEA) Assay for Early growth response protein 1 (EGR1) transcription factor using HepaRG (AID 2283490)
Procedure, shortened: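 EGR1 transcript levels quantified by qRT-PCR (Fluidigm arrays) against three housekeeping genes after 48 h chemical exposure of HepaRG cells. Eight-point half-log series topping at 100 uM, 0.5% DMSO vehicle, analyzed for gain or loss.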

[4] = read-out: Ezrin (EZR), EZR (gene 7430); test: LTEA_HepaRG_EZR: Life Technologies and Expression Analysis (LTEA) Assay for Ezrin (EZR) using HepaRG (AID 2283491)
Procedure, shortened: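 EZR transcript levels came from Fluidigm qRT-PCR and were normalized to three housekeeping genes after 48 h chemical exposure of HepaRG cells. Dosing used an 8-point half-log series with a 100 uM top concentration in 0.5% DMSO, tested in duplicate; both directions were fitted versus vehicle.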

[5] = read-out: Cytochrome P450 3A7 (Homo sapiens) (UniProt P24462); test: LTEA_HepaRG_CYP3A7: Life Technologies and Expression Analysis (LTEA) Assay for CYP3A7 using HepaRG (AID 2283492)
Procedure, shortened: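 CYP3A7 transcript levels were read by TaqMan qRT-PCR on Fluidigm arrays after 48 h chemical exposure of human HepaRG cells, with housekeeping-gene normalisation. Eight half-log concentrations up to 100 uM in 0.5% DMSO were tested in duplicate.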

CYP3A5 (gene 1577) = test: LTEA_HepaRG_CYP3A5: Life Technologies and Expression Analysis (LTEA) Assay for CYP3A5 using HepaRG (AID 2283493)
Procedure, shortened: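 qRT-PCR read-out: CYP3A5 transcript in HepaRG lysates, housekeeping-normalized (ACTB/GAPDH/POLR2A), fitted bidirectionally against 0.5% DMSO baseline. Exposure 48 h, eight half-log concentrations up to 100 uM, duplicates.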

[6] = read-out: Fatty Acid-Binding Protein 1 (FABP1), FABP1 (gene 2168); test: LTEA_HepaRG_FABP1: Life Technologies and Expression Analysis (LTEA) Assay for Fatty Acid-Binding Protein 1 (FABP1) using HepaRG (AID 2283494)
Procedure, shortened: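 FABP1 expression by TaqMan qRT-PCR, normalised to three housekeeping genes, in HepaRG cells after 48 h chemical treatment. Eight-point half-log series topping at 100 uM in 0.5% DMSO, duplicates; gain or loss fitted relative to vehicle.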

[7] = read-out: Cytochrome P450 4A22 (Homo sapiens) (UniProt Q5TCH4); test: LTEA_HepaRG_CYP4A22: Life Technologies and Expression Analysis (LTEA) Assay for Cytochrome P450 4A22 (CYP4A22) using HepaRG (AID 2283495)
Procedure, shortened: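 HepaRG, 48 h post-plating -> serum-free induction medium; dosed 48 h, duplicate, 8 conc. (100 uM top, half-log), 0.5% DMSO. Readout: CYP4A22 mRNA by qRT-PCR, ACTB/GAPDH/POLR2A normalization; gain/loss fit relative to DMSO.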

[8] = read-out: Glutathione S-Transferase (GSTA2), GSTA2 (gene 2939); test: LTEA_HepaRG_GSTA2: Life Technologies and Expression Analysis (LTEA) Assay for Glutathione S-Transferase (GSTA2) using HepaRG (AID 2283497)
Procedure, shortened: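 GSTA2 transcript levels came from Fluidigm TaqMan qRT-PCR normalized to three housekeeping genes, fitted in both directions against DMSO. HepaRG cultures received chemicals for 48 h in serum-free induction medium (0.5% DMSO), 8 half-log concentrations up to 100 uM, duplicate.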

[9] = read-out: Glutamate-cysteine ligase catalytic (GCLC), GCLC (gene 2729); test: LTEA_HepaRG_GCLC: Life Technologies and Expression Analysis (LTEA) Assay for Glutamate-cysteine ligase catalytic (GCLC) using HepaRG (AID 2283498)
Procedure, shortened: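 Expression by TaqMan qRT-PCR, normalized to three housekeeping genes (ACTB, GAPDH, POLR2A), with up- or down-regulation fitted against DMSO. HepaRG cells dosed in duplicate for 48 h with 8 half-log concentrations up to 100 uM, vehicle 0.5% DMSO.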

[10] = read-out: growth arrest and DNA damage 45 (GADD45G), GADD45G (gene 10912); test: LTEA_HepaRG_GADD45G: Life Technologies and Expression Analysis (LTEA) Assay for growth arrest and DNA damage 45 (GADD45G) using HepaRG (AID 2283499)
Procedure, shortened: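 HepaRG, 48 h exposure, top 100 uM, half-log 8-point series, 0.5% DMSO vehicle, duplicates. Readout: GADD45G transcript by qRT-PCR (Fluidigm array), housekeeping-normalised (ACTB/GAPDH/POLR2A). Bidirectional curve fit vs DMSO baseline.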

[11] = read-out: Glutamate-cysteine ligase regulatory (GCLM), GCLM (gene 2730); test: LTEA_HepaRG_GCLM: Life Technologies and Expression Analysis (LTEA) Assay for Glutamate-cysteine ligase regulatory (GCLM) using HepaRG (AID 2283500)
Procedure, shortened: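 HepaRG, 48 h dosing, 100 uM top, half-log x8, 0.5% DMSO vehicle. Readout: GCLM mRNA by TaqMan qRT-PCR, housekeeping-normalized (ACTB/GAPDH/POLR2A). Curves fit bidirectionally vs DMSO baseline.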

[12] = read-out: Heat shock 70 kDa protein 1 (HSPA1A), gene 3303; test: LTEA_HepaRG_HSPA1A: Life Technologies and Expression Analysis (LTEA) Assay for Heat shock 70 kDa protein 1 (HSPA1A) using HepaRG (AID 2283502)
Procedure, shortened: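 HepaRG, 48 h exposure, 8-pt half-log CRC from 100 uM in 0.5% DMSO, duplicates. Readout: TaqMan qRT-PCR of HSPA1A mRNA, housekeeping-normalized (ACTB/GAPDH/POLR2A). Bidirectional fit vs 0.5% DMSO baseline.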

[13] = read-out: Hypoxia-inducible factor 1-alpha (Homo sapiens) (UniProt Q16665); test: LTEA_HepaRG_HIF1A: Life Technologies and Expression Analysis (LTEA) Assay for Hypoxia-inducible factor 1 (HIF1A) Trancription factor using HepaRG (AID 2283503)
Procedure, shortened: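 Gain- or loss-of-signal HIF1A mRNA changes are fitted against a DMSO baseline. HepaRG cultures receive eight concentrations, highest 100 uM, for 48 h in serum-free induction medium with 0.5% DMSO.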

[14] = read-out: 3-Hydroxy-3-Methylglutaryl-CoA Synthase 2 (HMGCS2), HMGCS2 (gene 3158); test: LTEA_HepaRG_HMGCS2: Life Technologies and Expression Analysis (LTEA) Assay for 3-Hydroxy-3-Methylglutaryl-CoA Synthase 2 (HMGCS2) using HepaRG (AID 2283504)
Procedure, shortened: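 qRT-PCR read-out of HMGCS2 transcript, normalised to three housekeeping genes, in HepaRG cells after 48 h chemical exposure. Eight-point curves from 100 uM, half-log dilutions, 0.5% DMSO vehicle; gain or loss fitted relative to DMSO baseline.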

HGF (gene 3082) = test: LTEA_HepaRG_HGF: Life Technologies and Expression Analysis (LTEA) Assay for Hepatocyte Growth Facto (HGF) using HepaRG (AID 2283505)
Procedure, shortened: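 HepaRG, 48 h dosing, 8-pt half-log series from 100 uM in 0.5% DMSO, duplicates. Readout: TaqMan qRT-PCR of HGF mRNA, housekeeping-normalized; bidirectional curve fit vs DMSO baseline.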

[15] = read-out: Insulin Like Growth Factor 1 (IGF1), IGF1 (gene 3479); test: LTEA_HepaRG_IGF1: Life Technologies and Expression Analysis (LTEA) Assay for Insulin Like Growth Factor 1 (IGF1) using HepaRG (AID 2283506)
Procedure, shortened: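 qRT-PCR readout of IGF1 mRNA, normalized to three housekeeping genes, after 48 h chemical exposure of HepaRG cells. Concentrations: 8-point half-log series, top 100 uM, 0.5% DMSO vehicle. Gain or loss fitted against DMSO baseline.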

[16] = read-out: Glutathione S-transferase M3 (GSTM3), GSTM3 (gene 2947); test: LTEA_HepaRG_GSTM3: Life Technologies and Expression Analysis (LTEA) Assay for Glutathione S-transferase M3 (GSTM3) using HepaRG (AID 2283501)
Procedure, shortened: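 qRT-PCR read-out of GSTM3 transcript, normalized to three housekeeping genes, from human HepaRG cells after 48 h chemical exposure. Eight-point half-log series, top 100 uM, 0.5% DMSO vehicle; gain or loss fitted relative to DMSO baseline.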

Hypoxia-inducible factor 1-alpha (Homo sapiens), sequence (Q16665 whole entry, looked up): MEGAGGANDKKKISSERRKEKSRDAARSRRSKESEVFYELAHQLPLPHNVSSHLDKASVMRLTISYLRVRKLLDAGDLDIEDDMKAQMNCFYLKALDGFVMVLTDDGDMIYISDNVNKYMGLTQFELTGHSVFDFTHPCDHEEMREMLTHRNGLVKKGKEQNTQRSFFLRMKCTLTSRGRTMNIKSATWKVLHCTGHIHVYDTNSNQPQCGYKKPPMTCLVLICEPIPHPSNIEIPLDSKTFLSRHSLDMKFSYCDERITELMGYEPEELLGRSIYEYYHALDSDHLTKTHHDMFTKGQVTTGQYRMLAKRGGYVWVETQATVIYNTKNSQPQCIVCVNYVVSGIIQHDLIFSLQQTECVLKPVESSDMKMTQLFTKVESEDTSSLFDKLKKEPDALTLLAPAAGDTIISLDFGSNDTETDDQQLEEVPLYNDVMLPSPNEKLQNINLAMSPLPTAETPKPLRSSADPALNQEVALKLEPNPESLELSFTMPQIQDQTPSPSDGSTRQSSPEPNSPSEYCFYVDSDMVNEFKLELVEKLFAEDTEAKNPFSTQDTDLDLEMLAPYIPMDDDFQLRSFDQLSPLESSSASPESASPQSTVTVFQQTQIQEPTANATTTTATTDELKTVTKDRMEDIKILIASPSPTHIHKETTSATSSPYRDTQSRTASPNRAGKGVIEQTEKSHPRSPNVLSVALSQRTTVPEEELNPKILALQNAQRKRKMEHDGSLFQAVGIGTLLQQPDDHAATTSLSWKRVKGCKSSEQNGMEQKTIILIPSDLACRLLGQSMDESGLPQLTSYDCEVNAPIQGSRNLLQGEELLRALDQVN
Cytochrome P450 3A4 (Homo sapiens), sequence (P08684 whole entry, looked up): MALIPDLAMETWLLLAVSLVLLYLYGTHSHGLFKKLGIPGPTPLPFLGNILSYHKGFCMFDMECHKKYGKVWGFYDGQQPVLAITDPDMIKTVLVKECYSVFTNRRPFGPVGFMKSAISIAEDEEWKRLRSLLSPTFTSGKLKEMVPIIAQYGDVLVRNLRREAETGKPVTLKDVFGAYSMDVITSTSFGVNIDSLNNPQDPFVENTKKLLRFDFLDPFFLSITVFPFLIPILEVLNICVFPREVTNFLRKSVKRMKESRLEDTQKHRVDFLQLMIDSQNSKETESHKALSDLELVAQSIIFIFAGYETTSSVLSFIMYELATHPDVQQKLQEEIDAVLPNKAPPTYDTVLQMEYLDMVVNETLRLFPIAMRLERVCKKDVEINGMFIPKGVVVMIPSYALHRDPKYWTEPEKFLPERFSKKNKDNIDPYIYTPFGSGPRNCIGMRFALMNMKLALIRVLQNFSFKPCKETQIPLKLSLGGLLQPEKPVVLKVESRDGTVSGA
Cytochrome P450 3A7 (Homo sapiens), sequence (P24462 whole entry, looked up): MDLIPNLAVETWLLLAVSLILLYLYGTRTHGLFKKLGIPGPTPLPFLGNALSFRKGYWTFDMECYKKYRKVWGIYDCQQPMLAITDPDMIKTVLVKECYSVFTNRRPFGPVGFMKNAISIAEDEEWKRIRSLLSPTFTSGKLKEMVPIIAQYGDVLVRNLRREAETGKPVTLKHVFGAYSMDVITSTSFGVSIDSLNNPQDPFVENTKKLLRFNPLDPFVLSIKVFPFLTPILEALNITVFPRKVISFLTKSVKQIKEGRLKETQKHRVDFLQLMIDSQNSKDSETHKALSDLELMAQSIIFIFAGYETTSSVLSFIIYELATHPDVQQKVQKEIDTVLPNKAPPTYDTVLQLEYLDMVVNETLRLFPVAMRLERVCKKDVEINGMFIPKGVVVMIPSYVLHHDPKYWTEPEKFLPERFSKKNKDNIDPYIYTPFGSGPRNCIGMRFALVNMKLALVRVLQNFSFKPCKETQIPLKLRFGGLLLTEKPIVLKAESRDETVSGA

## Cc1ccn2nc(S(=O)(=O)Nc3c(F)cccc3F)nc2n1
[1]
  AC50: 40.5 µM (active)
[2]
  outcome: inactive
[3]
  outcome: inactive
[4]
  outcome: inactive
[5]
  outcome: inactive
CYP3A5 (gene 1577)
  outcome: inactive
[6]
  outcome: inactive
[7]
  outcome: inactive
[8]
  outcome: inactive
[9]
  outcome: inactive
[10]
  outcome: inactive
[11]
  outcome: inactive
[12]
  outcome: inactive
[13]
  outcome: inactive
[14]
  outcome: inactive
HGF (gene 3082)
  outcome: inactive
[15]
  outcome: inactive

## CC[C@H](C)[C@H]1O[C@]2(C=C[C@@H]1C)C[C@@H]1C[C@@H](C/C=C(\C)[C@@H](O[C@H]3C[C@H](OC)[C@@H](O[C@H]4C[C@H](OC)[C@@H](NC)[C@H](C)O4)[C@H](C)O3)[C@@H](C)/C=C/C=C3\CO[C@@H]4[C@H](O)C(C)=C[C@@H](C(=O)O1)[C@]34O)O2
[1]
  AC50: 23.1 µM (active)
[2]
  AC50: 13.1 µM (active)
[3]
  AC50: 29 µM (active)
[4]
  AC50: 79.5 µM (active)
[5]
  AC50: 19.9 µM (active)
CYP3A5 (gene 1577)
  AC50: 22.7 µM (active)
[6]
  AC50: 14.6 µM (active)
[7]
  AC50: 7.23 µM (active)
[8]
  AC50: 23.3 µM (active)
[9]
  AC50: 50 µM (active)
[10]
  AC50: 2.78 µM (active)
[11]
  outcome: inactive
[16]
  outcome: inactive
[12]
  AC50: 20.4 µM (active)
[13]
  AC50: 74.3 µM (active)
[14]
  AC50: 12.5 µM (active)
HGF (gene 3082)
  outcome: inactive
[15]
  AC50: 27.7 µM (active)
